Reference: the supplement of paper PMC6555819

Tests used:
Experiment in all cases: PBM binding z-score (relative to random genomic background probes); higher = stronger binding; sequences stand for … in GC…GCGATTGACAGCGTAGAATGAAGG
[1] = test system: RARb homodimer (NR concentration 270 nM)
In short: (§1)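 On custom Agilent 4×180K arrays, double-stranded probes with 34-nt variable regions carried direct-repeat seeds, single-nucleotide variants, half-site ablations or random human genomic background. Ligand-free nuclear receptor dimers were applied for 1 h, and binding was read with antibodies against each partner (one per run). Binding z-scores come from regression-normalized fluorescence, with the random background probes as reference.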

[2] = test system: RARg:RXRa (NR concentration 270 nM, RXRa partner concentration 90 nM)
In short: as §1

[3] = test system: RARg homodimer (NR concentration 270 nM)
In short: as §1

[4] = test system: RXRa DBDmut IVT, anti-RXR (DBD mutation: RXRa K156A/R161A, NR concentration 90 nM)
In short: as §1

[5] = test system: RXRa homodimer (NR concentration 180 nM)
In short: as §1

[6] = test system: THRa:RXRa (NR concentration 90 nM, RXRa partner concentration 90 nM)
In short: as §1

[7] = test system: THRa homodimer (NR concentration 90 nM)
In short: as §1

[8] = test system: VDR homodimer (NR concentration 270 nM)
In short: as §1

Row | Sequence | PBM binding z-score [1] | PBM binding z-score [2] | PBM binding z-score [3] | PBM binding z-score [4] | PBM binding z-score [5] | PBM binding z-score [6] | PBM binding z-score [7] | PBM binding z-score [8]
1 | ATATGTAGGTTAGTTGGGGTCATTCAGACTAGGC | 3.96 | 4.34 | 2.99 | 2.64 | 6.03 | 5.13 | 3.99 | 5.97
2 | CTACCAAGGTGAACAAGGTGGTTGATTACTATTC | 0.848 | 0.716 | 0.76 | 0.305 | 0.617 | 1.7 | 0.798 | -0.122
3 | GTACCAAGGTGAATAGATCGTTGATGAGTAGGCG | 0.231 | 0.664 | 0.719 | -0.335 | 0.634 | 1.03 | 0.372 | -0.106
4 | TTACCAAGGTGAGCGGAGGTCGTTGATCCAACTC | 1.72 | 1.31 | 1.18 | -0.227 | 1.44 | 3.73 | 0.656 | 0.886
5 | TTACCAAGGTGAAGTTCGTTGATCCCTCTGTAGA | 1.18 | 0.78 | 0.824 | 1.02 | 0.97 | 1.8 | 0.676 | 1.66
6 | TCTTGTAGATCAACGGGAGGTTAAGAAAGATCGA | 0.654 | 1.49 | 0.307 | 0.748 | 1.06 | 1.11 | -0.165 | -0.124
7 | TAGACAGGGTCAAAGGCCAGAGTACGAATGTCGA | 3.3 | 5.52 | 4.86 | 2.49 | 6.9 | 3.23 | 0.292 | 2.18
8 | CCTTACGGGTCACGAGATTATAGCACGACGAGCG | 2.95 | 5.47 | 5.3 | 1.95 | 5.8 | 2.82 | 0.216 | 0.718
9 | CGTTACGGGTCAAGGTTATAGCACGGGTGGTACG | 3.67 | 4.89 | 4.88 | 0.953 | 5.7 | 3.24 | 0.918 | 1.42
10 | ATCGAAAGGTCGAGGTGAGTATCGAGAAAGGGAA | 2.53 | 4.33 | 4.51 | 0.532 | 4.17 | 2.65 | 0.543 | 0.173
11 | TCATATAGGTAAATGCTAGGTGAAAGTTCGATCT | 1.2 | 0.926 | 0.552 | 1.97 | 1.35 | 1.75 | 0.835 | 0.742
12 | CGAACGAGGGCATGAGTTCATAGCAAATGCCGAT | 2.53 | 3.42 | 2.88 | 3.85 | 3.03 | 2.73 | 0.469 | 6.18
13 | GCTGCTAGGTCACGTTGGTCAGCTAACGGGTACG | 3.68 | 4.37 | 5.6 | 1.5 | 3.09 | 3.38 | 1.79 | 0.836
14 | GCTTGCAGGCCATTTGGGTCACTCAATGACGGGC | 1.87 | 1.31 | 1.56 | 0.31 | 0.653 | 2.07 | 0.686 | 0.751
15 | TAATATAGGTAAATGCTAGGTGAAAGTCCGATCT | 0.28 | 0.642 | 0.601 | 0.344 | 0.568 | 1.4 | 0.419 | 0.275
16 | TAGCCTAGGTCATGCGTGCCAGTATAGTGTCGGC | 3.14 | 3.78 | 3.75 | 0.805 | 2.85 | 2.96 | 1.22 | 0.552
17 | CCGACTGGTGCATAAGGTTACCATAAGCCAGCCC | 1.25 | 0.548 | 0.37 | 0.0565 | 0.963 | 1.99 | 1.58 | 0.347
18 | TCATATAGGAAAAGGTGAAAGTCGAACGATATGA | 1.17 | 1.38 | 1.12 | 1.03 | 1.86 | 0.964 | -0.616 | 0.135
19 | TATACAGGGTAAAAGGCCAGAGTACGAATGTCGA | 1.6 | 1.56 | 1.59 | -0.337 | 1.11 | 0.651 | -0.663 | 0.418

Row | Sequence | PBM binding z-score [1] | PBM binding z-score [2] | PBM binding z-score [3] | PBM binding z-score [4] | PBM binding z-score [5] | PBM binding z-score [6] | PBM binding z-score [7] | PBM binding z-score [8]
20 | CCTTACGGTTCACTCCAGGTTATAGCATCGGAGT | 1.62 | 1.48 | 0.86 | 3.44 | 1.89 | 4.66 | 1.33 | 3.65
21 | TAGCCTAGGTCAATCAGGGGCCAGTATAGAAAGC | 3.1 | 5.75 | 4.13 | 0.358 | 2.51 | 3.22 | 0.496 | 0.332
22 | TTGCCTAGGTCATTCAGGGGCCAGTATAGAAAGC | 3.3 | 6.09 | 4.46 | 2.14 | 2.76 | 3.48 | 0.747 | 1.75
23 | ATCTCTAGGTACCAAGTTCAGTGAAAGAGAGGAC | 1.51 | 0.686 | 0.865 | 1.27 | 0.546 | 0.926 | 0.692 | 2.26
24 | TTACCAAGATGAAAGGTCGTTGATGCACGCCTTG | 1.55 | 1.58 | 0.973 | 0.753 | 2.49 | 1.27 | -0.262 | 1.53
25 | GCAGACAGGTGGAACGCAGGTAACTCAGGGTGGC | -0.721 | -0.378 | -0.569 | -0.849 | -0.144 | 0.751 | -0.601 | -0.591
26 | TCTATTAGTTGTTTAGGGCAACCGAAACAGCGGA | 0.623 | 0.681 | 0.7 | 0.754 | 0.557 | 1.07 | 0.864 | 0.463
27 | TGTCAAAGTTCAAACGTAACGTAAGTATCCACAC | 3.89 | 5.71 | 6.15 | 4.86 | 5.15 | 2.12 | -0.319 | 4.63
28 | AGAATGAGGCTATACGTAGATCAGGGAAGAAAGT | -0.0625 | 0.222 | 0.232 | -0.0879 | -0.0272 | 0.084 | -0.165 | -0.0917
29 | CCTTACGGGTCACTGACAGGTTATAGCTTTTGGA | 3.45 | 5.62 | 4.37 | 1.64 | 4.7 | 2.82 | 0.24 | 0.718
30 | ACTATTAGTTGTCTTAGGGCAACCGATACGACGC | 0.406 | 0.149 | 0.589 | 0.518 | 0.061 | 1.03 | 0.603 | 0.0368
31 | CTTCAAAGTTCAAGGTAACGTAACAGAAAGCAGC | 3.62 | 5.19 | 6.14 | 4.34 | 4.62 | 2.96 | 1.34 | 3.44
32 | GCTAACGGGTCAAAGGTTATAGCATGAATAGAAT | 3.09 | 6.57 | 4.55 | 1.87 | 8.85 | 3.65 | -0.286 | 1.33
33 | CTCGAAAGGTCGGTTGACGTGAGTATACGGATAA | 1.53 | 2.54 | 2.8 | 1.06 | 2.29 | 1.21 | -0.605 | 0.501
34 | ATCTCTAGGGAACAAGTTCAGTGAAAGAGAGGAC | 1.49 | 0.977 | 1.13 | 0.71 | 0.649 | 0.823 | 0.263 | 2.43
35 | ATATGTAGGTTACATCCGGGGCATTCAGGCTATG | 1.23 | 1.76 | 1.3 | 0.51 | 1.12 | 1.83 | 0.704 | 0.977
36 | ATCTCTAGGTAAAGATAGGTCAGTGAATGCAAAT | 2.4 | 1.84 | 1.85 | 0.189 | 1.2 | 2.02 | 0.451 | 0.412
37 | GAAACAGGGTCAAGGCCAGAGTACGCGTATTGAT | 4.02 | 5.52 | 5.06 | 2.9 | 6.17 | 3.85 | 1.44 | 2.56
38 | ATCGAAAGGTCGTGAGGTGAGTAAACAGAAAGGC | 2.71 | 4.68 | 4.11 | 1.25 | 4.91 | 3.31 | 1.1 | 0.838

Row | Sequence | PBM binding z-score [1] | PBM binding z-score [2] | PBM binding z-score [3] | PBM binding z-score [4] | PBM binding z-score [5] | PBM binding z-score [6] | PBM binding z-score [7] | PBM binding z-score [8]
39 | CTACCAAGGTGAACAAGGTAGTTGATTACTATTC | 0.762 | 0.87 | 0.957 | 0.172 | 0.815 | 1.75 | 0.665 | -0.336
40 | CAAACTAGGTCACGGTCAAAGTCGGTTTGTGCCA | 4.62 | 4.99 | 5.89 | 2.12 | 3.82 | 3.94 | 2.34 | 1.7
41 | GCAGACAGGTGAAACGCAGTTAACTCAGGGTGGC | -0.134 | 0.384 | 0.0446 | -0.62 | 0.577 | 0.459 | -0.813 | -0.764
42 | GCATATAGGTAATCCAAGGTGAAAGTCCGATTGT | 0.964 | 0.387 | 0.453 | 0.551 | 0.399 | 4.57 | 1.35 | 0.0892
43 | CGACCAAGGTCAATGCTAGGTCAGTGAAAGCATT | 4.82 | 7.46 | 6.84 | 3.44 | 5.73 | 4.18 | 2.25 | 2.89
44 | TCTGGTAGATCAATAGAGGTTAAGAAAGTGCGCT | 1.43 | 0.787 | 0.391 | 0.698 | 1.48 | 2.22 | -0.138 | 0.435
45 | ATCTCTAGGTAAAGATCAGTGAAAGATCGATAGA | -0.585 | 0.367 | 0.528 | -0.253 | 0.257 | 0.044 | -0.362 | -0.142
46 | GCTCGAAGGACAAGGTCAGAGCTTTGTCCGTAGA | 3.06 | 3.15 | 3.49 | 0.0106 | 2.51 | 2.65 | 0.93 | 0.387
47 | CAAACTAGGTCACAGAGGTAAAAGTCCGTGCGTA | 3.54 | 4.87 | 5.32 | 1.95 | 3.93 | 3.71 | 1.63 | 2.01
48 | TGAATGAGGTTAAAGATCAGGCAACGTGGCGTCG | 0.653 | 2.44 | 1.16 | 1.02 | 3.63 | 2.71 | 0.312 | 0.286
49 | AGAACGAGGCCAATGAGTTGATAGCACGGGTGGC | 0.127 | 0.169 | 0.718 | 1.01 | 0.286 | 0.223 | 0.00356 | 1.71
50 | TAGCCTAGGTCATTGGGCCAGTAAAGTACGCATC | 2.78 | 3.91 | 4.25 | 1.61 | 3.1 | 2.69 | 0.775 | 1.48
51 | CGAACTAGGTCAAGGACATTGAATCTCCGCACGC | 3.12 | 3.91 | 4.46 | 1.62 | 2.91 | 3.16 | 2.43 | 1.13
52 | ACTTACGGGTCAACGCGGTTATAGCACGCGTATA | 3.18 | 5.42 | 5.07 | 1.88 | 5.68 | 2.97 | 0.345 | 1.45
53 | TCTTGTAGGTCAACAGGAGGTTAAGAAAGATCGA | 3.98 | 6.27 | 5.18 | 1.42 | 4.53 | 3.41 | 0.603 | 0.658
54 | AGAATGAGGTTAAGATCAGCGAAACAGAATACAT | 0.64 | 1.9 | 1.45 | 0.594 | 2.39 | 2.27 | 0.587 | 0.524
55 | CCTAGCAGGCCAATCTGGCTCACTCAAGGCTTGA | -0.747 | -0.58 | -0.5 | -0.298 | -0.743 | -0.627 | -0.709 | -1.02
56 | CGTCCAAGGTCAATGCTAGGTCAGCGAAAGCATT | 4.51 | 7.74 | 7.14 | 3.47 | 5.38 | 4.61 | 3.1 | 3.23
57 | CAAACTAGGTCAAGGTTAAAGTCGGTTTGTGCCA | 3.76 | 4.29 | 5.18 | 1.95 | 3.67 | 3.56 | 1.82 | 1.79
